Inconclusive results are not listed. Calls of active or inactive are those of the source. The calls were made as follows: active = hit-call score of the fitted dose curve at least 0.9, where 1 is the maximum; inconclusive = response in the unintended direction; inactive = score below 0.9.

The test is described as follows: ATG_XTT_Cytotoxicity: Cytotoxicity Assessment in the Attagene TRANS-FACTORIAL HepG2 Assay (AID 2283584).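 As to AC50: cells exposed to compound for 24 h before reading; active means loss of viability signal versus DMSO baseline.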 In short, it runs like this: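 Viability endpoint from XTT after 24 h chemical exposure of reporter-transfected human HepG2 liver cells; signal loss fitted relative to DMSO negative control.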
`O=c1oc(=O)c2cc3c(=O)oc(=O)c3cc12`: the call was inactive.

`O=[N+]([O-])c1ccc(C=Cc2ccc([N+](=O)[O-])cc2S(=O)(=O)O)c(S(=O)(=O)O)c1`: the outcome was inactive.

With `c1ccc2sc(SN(C3CCCCC3)C3CCCCC3)nc2c1`, the outcome was inactive. In the case of `COc1cc(C)cc(O)c1`, the compound was classed as inactive. With `Cc1ccc(C(=O)O)o1`, the result was inactive. As to `Nc1cc([N+](=O)[O-])ccc1Cl`, the call was inactive. The same measure, in the same setting: then `COc1cc2ncnc(Nc3cccc(Cl)c3)c2cc1OC`, with “inactive”; and `Nc1nc2ccc([N+](=O)[O-])cc2s1`, with “inactive”. Take `CCC/C=C/C=O`: the compound was called inactive.

As for `Cc1ccc(C(C)C)cc1O`, the compound was called inactive. Regarding `CCCCCCC#CC(=O)OC`, the call was inactive. For `CN(C)c1ccc(O)c2c1C[C@H]1C[C@H]3[C@H](N(C)C)C(=O)C(C(N)=O)=C(O)[C@@]3(O)C(=O)C1=C2O`, the call was inactive. On to `CC(C)(CO)[N+](=O)[O-]`, for which the result was inactive.

On to `Cc1c(Cl)c(=O)oc2cc(O)ccc12`, for which the call was inactive. Turning to `CCCC(C)C=O` (stereo not drawn), the compound was classed as inactive.

As to `OCc1cccnc1`, the compound was called inactive. With `CC(CCO)CCCC(C)(C)O` (stereo not drawn), the compound was classed as inactive. Turning to `CCCCC[Si](OCC)(OCC)OCC`, the result was inactive. Still for that read-out and setting: then `CC1COc2ccccc2N1C(=O)C(Cl)Cl` (stereo not drawn), with “inactive”. In the case of `CC(=O)/C=C/C1=C(C)CCCC1(C)C`, the compound was classed as inactive. Take `NCCCN1CCOCC1`: the call was inactive. For `CC1(C)[C@H](C(=O)OCc2cccc(Oc3ccccc3)c2)[C@@H]1C=C(Cl)Cl`, the compound was called inactive. With `O=C(O)CCCCCCCCCCC(=O)O`, the call was inactive.

As to `O=CCCc1ccccc1`, the compound was classed as inactive. In the case of `O=S(=O)(O)NC1CCCCC1`, the compound was called inactive. As for `Cc1cccc(Nc2ccccc2C(=O)O)c1C`, the outcome was inactive. In the case of `COc1ccnc(CS(=O)c2nc3cc(OC(F)F)ccc3[nH]2)c1OC` (stereo not drawn), the outcome was inactive. Take `COc1c(Cl)c(Cl)c(Cl)c(Cl)c1Cl`: the call was inactive.

Regarding `Cc1ccc(C=O)cc1`, the result was inactive.

With `Cc1cccc(C)c1C`, the result was inactive. Consider `CSc1nnc(C(C)(C)C)c(=O)[nH]1`, for which the outcome was inactive. Turning to `CCc1c(C)cc(N)c(CC)c1N`, the outcome was inactive. With `C=C(C)C(=O)OCc1ccccc1`, the outcome was inactive.

Turning to `N#Cc1nc(Cl)c(Cl)c(Cl)c1Cl`, the AC50 is 56.8 µM (active). As for `Clc1ccc2c(c1)C(N1CCNCC1)=Nc1ccccc1O2`, the AC50 is 41.8 µM (active). For `O=C[C@H](O)[C@H](O)[C@H](O)CO`, the compound was called inactive.

For `Cc1cccc(C)c1[N+](=O)[O-]`, the call was inactive. As to `CCCC[n+]1ccccc1`, the result was inactive.

The AC50 is the concentration at which the activity in the assay is half-maximal.

For the origin of these results see PubChem BioAssay (EPA / NIEHS).
